Results published in the supplement of paper PMC3545927.
The other results are listed elsewhere or left out. No count for the full screen is at hand.

B1: HC479 (peptide)
chain: CAEHRLEAACAGNASASA
B2: HC1759 (peptide)
chain: CAMEECSQPLAGNASASA
B3: HC2129 (peptide)
chain: CAEYVVCCSMAGNASASA
B4: HC2527 (peptide)
chain: CASTPCSFHLAGNASASA
B5: HC996 (peptide)
chain: CAAAYCLSTGAGNASASA
B6: HC1192 (peptide)
chain: CANAYTTGPCAGNASASA
B7: HC1757 (peptide)
chain: CAMEECSQSLAGNASASA
B8: FS-133 (peptide)
chain: CAHRCRHKRWAGNASASA
B9: FS-3242 (peptide)
chain: CARAQRFWSWAGNASASA
B10: FS-830 (peptide)
chain: CAMRSRNGRWAGNASASA
B11: FS-1421 (peptide)
chain: CATAKREKRWAGNASASA
B12: HC2222 (peptide)
chain: CAEVVTSQWVAGNASASA
B13: HC62 (peptide)
chain: CATTPCGGSWAGNASASA
B14: HC1818 (peptide)
chain: CADTMEECSQAGNASASA
B15: FS-2624 (peptide)
chain: CAVWKRRAEDAGNASASA
B16: FS-1428 (peptide)
chain: CAVHVRIRRDAGNASASA
B17: FS-940 (peptide)
chain: CALNERIRRDAGNASASA
B18: FS-889 (peptide)
chain: CAVKGRGRRDAGNASASA
B19: FS-457 (peptide)
chain: CALPGRDGRDAGNASASA
B20: HC448 (peptide)
chain: CAGNNTLHCPAGNASASA
B21: HC807 (peptide)
chain: CAYSTYGKFLAGNASASA
B22: HC1113 (peptide)
chain: CAHVGPGEGAAGNASASA

Target: furin, P09958
Assay: furin cleavage Z-score vs untreated control; higher = more cleavage, active = 3.5 or more, inactive = 1 or less, 8 variable residues between constant flanks
Outline: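 The cleavage Z-score is the log read count relative to furin-free reactions, lowess-adjusted and scaled by median absolute deviation. Counts came from sequencing DNA released from bead-bound 8-mer peptide–cDNA fusions after digestion with purified furin for 7.5, 15 or 30 min.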
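Also: purified furin at 1:10 enzyme:substrate in 50 mM HEPES pH 7.5.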

furin, P09958, sequence (P09958 whole entry): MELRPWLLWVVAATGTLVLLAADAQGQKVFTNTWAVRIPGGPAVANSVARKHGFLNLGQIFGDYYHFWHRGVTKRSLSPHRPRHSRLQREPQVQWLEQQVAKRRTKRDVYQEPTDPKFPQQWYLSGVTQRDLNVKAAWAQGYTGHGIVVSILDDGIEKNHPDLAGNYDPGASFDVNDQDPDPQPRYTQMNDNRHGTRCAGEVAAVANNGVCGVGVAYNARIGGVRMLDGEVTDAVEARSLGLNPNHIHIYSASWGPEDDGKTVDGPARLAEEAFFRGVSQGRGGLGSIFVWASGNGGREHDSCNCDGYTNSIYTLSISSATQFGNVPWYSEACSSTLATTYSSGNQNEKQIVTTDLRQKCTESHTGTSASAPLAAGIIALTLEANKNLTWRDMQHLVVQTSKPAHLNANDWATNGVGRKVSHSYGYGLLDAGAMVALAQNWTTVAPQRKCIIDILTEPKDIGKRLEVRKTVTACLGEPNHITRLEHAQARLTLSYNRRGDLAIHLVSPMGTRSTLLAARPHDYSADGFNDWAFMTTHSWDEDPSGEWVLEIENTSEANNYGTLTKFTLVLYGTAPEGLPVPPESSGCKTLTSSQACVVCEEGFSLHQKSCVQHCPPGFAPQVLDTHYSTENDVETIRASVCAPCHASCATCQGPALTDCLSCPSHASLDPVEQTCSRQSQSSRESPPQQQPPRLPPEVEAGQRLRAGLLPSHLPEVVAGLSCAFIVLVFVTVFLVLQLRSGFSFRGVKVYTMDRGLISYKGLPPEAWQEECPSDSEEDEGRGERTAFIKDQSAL

Sequence	furin cleavage Z-score (7.5 min)	furin cleavage Z-score (15 min)	furin cleavage Z-score (30 min)
B1	1.04	-1.24 (inactive)	-0.381 (inactive)
B2	1.51	1.8	0.466 (inactive)
B3	-0.0811 (inactive)	-0.535 (inactive)	-0.778 (inactive)
B4	-0.634 (inactive)	0.268 (inactive)	1.39
B5	0.288 (inactive)	0.367 (inactive)	-0.487 (inactive)
B6	0.653 (inactive)	0.298 (inactive)	0.115 (inactive)
B7	0.758 (inactive)	-0.436 (inactive)	0.392 (inactive)
B8	5.93 (active)	10.1 (active)	8.03 (active)
B9	-0.658 (inactive)	-0.187 (inactive)	-0.233 (inactive)
B10	0.613 (inactive)	0.727 (inactive)	2.67
B11	7.45 (active)	10.5 (active)	8.76 (active)
B12	-0.277 (inactive)	-0.189 (inactive)	0.204 (inactive)
B13	-1.67 (inactive)	0.588 (inactive)	-0.211 (inactive)
B14	-0.715 (inactive)	-1.26 (inactive)	-0.384 (inactive)
B15	0.714 (inactive)	-0.547 (inactive)	0.046 (inactive)
B16	15.3 (active)	15.9 (active)	11.3 (active)
B17	13.3 (active)	15.6 (active)	11.4 (active)
B18	10.2 (active)	9.87 (active)	8.49 (active)
B19	-0.75 (inactive)	1.1	0.0293 (inactive)
B20	0.837 (inactive)	0.103 (inactive)	0.597 (inactive)
B21	0.775 (inactive)	-0.645 (inactive)	-0.0395 (inactive)
B22	-0.488 (inactive)	0.461 (inactive)	-1.05 (inactive)
